Assay outcomes from PubChem BioAssay.
A selection: hits, their analogues and other compounds. The true share with any hit is near 19%.
TDP1 cell CPT = qHTS for Inhibitors of human tyrosyl-DNA phosphodiesterase 1 (TDP1): qHTS in cells in presence of CPT. chicken DT40 Tdp1-/-;hTDP1 cells + 20 nM CPT, ATP luminescence, 48 h. Potency, µM (titrated, usually from 46.2 µM), inactives show at the highest dose activity change, negative = growth inhibition, most hits filed as inhibitors. hit rate 12% among 420,000; note: potency is the fitted concentration of half-maximal effect; nearly all actives have a fitted effect of over 55% in size
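Chicken DT40 Tdp1-/- cells complemented with human TDP1, 400 cells/well, exposed to compounds plus 20 nM camptothecin for at least 48 h at 37 C; viability read as ATP content by CellTiter-Glo luminescence.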
IL-1B inflam inh = qHTS for Inhibitors of Inflammasome Signaling: IL-1-beta AlphaLISA Primary Screen. THP-1 LPS/ATP IL-1B secretion, AlphaLISA, 16 h; hits give low values. activity change, % at 57.5 µM. hit rate 4.7% among 360,000. AID 743279, 2014; in the data active = activity change below about -50%; inconclusive = mostly about -30% to -49%
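Secreted IL-1B measured by AlphaLISA bead assay after 16 h compound exposure of THP-1 cells; compounds (final up to 57.5 uM) added 1 h before LPS (250 ng/mL) and ATP (1.25 mM) stimulation; lower signal means less secretion.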
HT1080NT lethal = qHTS for induction of synthetic lethality in tumor cells producing 2HG: qHTS for the HT-1080-NT fibrosarcoma cell line | Potency, µM (top dose mostly 46.1 µM), without a hit: top-dose activity, negative = less viability, usual class: cytotoxic | HT-1080-NT fibrosarcoma viability, CellTiter-Glo ATP luminescence, 48 h | hit rate 1.6% among 360,000 | AID 686970, 2013;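 note: NT is the 2HG producing partner of a matched IDH1 knockdown line; potency is the fitted concentration of half-maximal effect; 0% = DMSO-treated cells and -100% = media-only wells without cells; nearly all actives have a fitted effect of over 55% in size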
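Luminescent CellTiter-Glo readout after 48 hours of compound exposure at 37 degrees C defined viability of HT-1080-NT cells. Activity was normalized to DMSO wells and cell-free media wells; concentration-response curves were fitted and assigned curve classes.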
DT40 TDP1 no CPT = qHTS for Inhibitors of human tyrosyl-DNA phosphodiesterase 1 (TDP1): qHTS in cells in absence of CPT; Potency, µM (highest dose often 46.2 µM), inactives show at the top dose activity change, negative = growth inhibition, actives largely listed as inhibitors; hit rate 15% among 420,000; DT40 Tdp1-/- hTDP1 cells, no CPT, ATP luminescence, 48 h; AID 686978, 2013; note: potency is the fitted concentration of half-maximal effect; nearly all actives have a fitted effect of over 55% in size
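Cells were dispensed at 400 per well, compounds added by pin tool, plates incubated ≥48 hr at 37 °C, then CellTiter-Glo added for 30 min at room temperature before luminescence reading. Line: DT40 Tdp1-/- complemented with hTDP1; camptothecin omitted.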
HT1080 IDH1KD tx = qHTS for induction of synthetic lethality in tumor cells producing 2HG: qHTS for the HT-1080-IDH1KD cell line; hit rate 2% among 360,000; HT-1080 IDH1 knockdown viability, ATP luminescence, 48 h; AID 686971, 2013; Potency, µM (highest dose often 46.1 µM), for inactives: at the highest dose activity, negative = toxicity, hits mostly cytotoxic;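 note: potency is the fitted concentration of half-maximal effect; 0% = DMSO wells and -100% = cell-free medium wells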
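After a 2 h attachment period, IDH1KD HT-1080 cells took pin-transferred compound for 48 h at 37 °C; ATP-based luminescence after 10 min room-temperature reagent incubation reported viability.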
* = called active by the depositor; ? = inconclusive; / = no result shown; [ ] = dose if it differs, or a comment. Unless noted, calls come from the whole dose curve; as a rule, active = well fitted curve in the direction sought with a large enough effect; inconclusive = small, poorly fitted or top-dose-only effect, or another doubt; inactive = no such curve, though single readings can be large; an effect the other way counts as inactive or inconclusive. Unless noted, % is set by controls: 0 for no effect and ±100 for the full control effect.

SMILES	TDP1 cell CPT	IL-1B inflam inh	HT1080NT lethal	DT40 TDP1 no CPT	HT1080 IDH1KD tx
O=c1[nH]c2ccccc2c2nc(-c3cccc(S(=O)(=O)N4CCCC4)c3)nn12	?	-4	10%	16µM*	1%
Cc1cccc(NS(=O)(=O)c2ccc(-c3cnc(C4CC4)o3)cc2)c1C	0.0073µM*	84	?	0.01µM*	?
CC(C)Cn1c(-c2cc([N+](=O)[O-])ccc2Cl)nc2c1c(=O)[nH]c(=O)n2Cc1ccccc1	6%	12	-21%	-19%	-12%
C=C(CN(C)C)C(=O)c1cc(C)ccc1C	0.58µM*	-101*	?	1µM*	4.6µM*
NC(=O)C1CCN(c2nc(-c3ccccc3)nc3ccccc23)CC1	-20%	-54*	-5%	-21%	-1%
CC(C)(C)C1CCC2(CC1)NC(=S)N(c1ccccc1)N2 (centres undefined)	?	4	?	?	5.8µM*
CCOc1ccc(C(C)NC(=O)Cc2ccccc2F)cc1OCC (centres undefined)	2%	-1	17%	-10%	12%
CCS(=O)(=O)N1CCC(C(=O)NCCc2ccccc2)CC1	1%	5	-3%	-5%	6%
CNC(=O)C1CCC(Cn2c(=O)c3sccc3n(CC(=O)Nc3cc(C)cc(C)c3)c2=O)CC1 (centres undefined)	?	/	/	10µM*	/
Cc1ccc(NC(=O)CCNS(=O)(=O)c2ccc3[nH]c(=O)oc3c2)cc1N(C)C	15%	0	0%	1%	8%
CCCCCc1ccc(-c2cn(Cc3ccc(C(=O)c4ccccc4)cc3)nn2)cc1	3.3µM*	4	-3%	4.1µM*	-9%
Cc1ccc(OCC(=O)NC2CCS(=O)(=O)C2)c(C)c1 (centres undefined)	0%	19	17%	17%	8%
NC(=O)CC(NC(=O)c1ccc(Br)cc1)c1ccc(NC2CCCCCC2)c([N+](=O)[O-])c1 (centres undefined)	16µM*	12	12%	16µM*	-1%
CC(OC(=O)c1ccc(Cl)nc1)C(=O)Nc1ccc(S(=O)(=O)N2CCCC2)cc1 (centres undefined)	4%	0	-2%	-12%	3%
O=C(N=Nc1c(O)[nH]c2ccc(Br)cc12)c1cc(-c2cccs2)nc2ccccc12	4.6µM*	20	?	6.5µM*	13µM*
O=C(CCC(=O)c1cccs1)NNC(=O)c1ccccc1Cl	1%	14	8%	22%	14%
COCCOC(=O)c1[nH]c2c(c1C)C(=O)CC(c1cc(OC)c(OC)c(OC)c1)C2 (centres undefined)	3.7µM*	-21	-19%	2.9µM*	-11%
CCCCN(CC)CCNC(=O)Cn1cc2c(n1)-c1c(oc(C(=O)N3CCCC3)c1C)CC2	-12%	-4	4%	?	3%
O=C(C1CC1)N1c2ccccc2Sc2ccccc21	?	-27	?	?	18µM*
COc1cc2nc(N3CCN(c4cc(C)ccc4C)CC3)nc(N)c2cc1OC	8.2µM*	-97*	2.6µM*	7.3µM*	2.6µM*
CC(=O)N1N=C(c2cccc([N+](=O)[O-])c2)OC1c1ccc(Cl)cc1Cl (centres undefined)	-10%	-52*	-10%	?	0%
O=C(NCCc1ccc(Cl)cc1)C(=O)c1c[nH]c2ccccc12	-15%	27	-11%	?	-16%
Cc1ccc(N2CCN(/N=C/C3=C(N4CCOCC4)C(=C\c4ccccc4)/CC3)CC2)cc1	-16%	0	-2%	8%	4%
COc1ccc(OC)c(S(=O)(=O)N2CCN(Cc3nc4ccc(C)cc4o3)CC2)c1	?	/	/	-11%	/
CCCc1ccc(NS(=O)(=O)c2c(C)oc(C)c2C(=O)OC)cc1	?	-8	-10%	21µM*	-3%
SMILES	TDP1 cell CPT	IL-1B inflam inh	HT1080NT lethal	DT40 TDP1 no CPT	HT1080 IDH1KD tx
CSc1cccc(NC(=S)NN(C)C)c1	?	4	8%	18µM*	9%
CCCOc1ccc(-c2c(C(=O)N/N=C(\C)COc3ccccc3)nnn2-c2nonc2N)cc1	-28%	16	-15%	9%	-10%
CCOC(=O)C(=Cc1ccc(-c2ccsc2C(=O)OC)o1)C(=O)OCC	26µM*	-5	4%	?	?
COC(=O)/C(=C\c1cc(OC)c(OC)c(OC)c1)c1nc2ccccc2[nH]1	?	-99*	?	16µM*	?
COc1cccc(CNS(=O)(=O)c2cc(CN3C(=O)c4cccnc4C3=O)ccc2OC)c1	-1%	0	-1%	0%	0%
Cc1ccc(NC(=O)c2oc3ccc(S(=O)(=O)N4CCC5(CC4)OCCO5)cc3c2C)c(C)c1	8.2µM*	/	/	6.5µM*	/
Cc1ccc(OCC(=O)NCc2ccco2)cc1C	-15%	-5	28%	-13%	12%
Cc1ccccc1COC(=O)c1nn(-c2ccccc2)nc1N	13%	-13	4%	-17%	23%
COc1cccc(C(O)c2nc(-c3ccccc3OC)cs2)c1 (centres undefined)	?	-15	-7%	?	0%
O=S(=O)(c1cccs1)N1CN(C2CCCCC2)c2nc3ccccc3nc21	?	?	-23%	?	-11%
O=C(COC(=O)c1cccc(OC(F)F)c1)Nc1cc(S(=O)(=O)N2CCCC2)ccc1Cl	?	12	-2%	?	0%
C#CCNC(=O)C1=C[C@@H](c2csc3ccccc23)C[C@@H](OCc2ccc(CO)cc2)O1	16µM*	0	-1%	?	-5%
Cn1c2ccccc2c2nnc(SCCN3CCOCC3)nc21	?	7	-2%	-18%	-3%
COc1ccc(S(=O)(=O)N2CCCCCC2)cc1C(=O)N(C)Cc1c(F)cccc1Cl	?	-14	-3%	-23%	-3%
O=C(CCC(=O)NNC(=O)Nc1cccc(Cl)c1)NCc1ccccc1	3%	-4	-15%	-14%	-3%
O=C(Cn1cc([N+](=O)[O-])ccc1=O)NCC(=O)Nc1ccc(F)c(F)c1F	10%	-1	2%	-29%	3%
Cc1ccc(NS(=O)(=O)c2ccc(-n3cccn3)cc2)nc1	-3%	0	8%	1%	11%
Cc1ccccc1Cn1c(=O)n(CC2CCC(C(=O)N3CCC(C)CC3)CC2)c(=O)c2sccc21 (centres undefined)	23µM*	/	/	16µM*	/
COc1ccc(C(=O)N2CCN(S(=O)(=O)c3ccc(C)cc3C)CC2)cc1OC	-24%	0	-2%	?	0%
